The list is not random: actives were taken first. Their share in the collection is about 0.77%.
RecA splice inh: Mtb RecA intein splicing inhibition; cell-free RecA intein splicing, fluorescence; inhibition, % (concentration not given with the values); 290,000 compounds, 0.75% hits; AID 2221; in the data active means inhibition above about 30%; inconclusive means no clear call, values can overlap the other calls
UGM FP inh: inhibitors of M. tuberculosis UDP-galactopyranose mutase; P9WIQ1; purified UGM, fluorescence polarization probe displacement; inhibition, % at 10 µM; 320,000 compounds, 0.06% hits; AID 504406; in the data active means inhibition above about 10%, passing the limit was not always enough; inconclusive means no clear call, values can overlap the other calls
Target sequence (P9WIQ1 whole entry, looked up): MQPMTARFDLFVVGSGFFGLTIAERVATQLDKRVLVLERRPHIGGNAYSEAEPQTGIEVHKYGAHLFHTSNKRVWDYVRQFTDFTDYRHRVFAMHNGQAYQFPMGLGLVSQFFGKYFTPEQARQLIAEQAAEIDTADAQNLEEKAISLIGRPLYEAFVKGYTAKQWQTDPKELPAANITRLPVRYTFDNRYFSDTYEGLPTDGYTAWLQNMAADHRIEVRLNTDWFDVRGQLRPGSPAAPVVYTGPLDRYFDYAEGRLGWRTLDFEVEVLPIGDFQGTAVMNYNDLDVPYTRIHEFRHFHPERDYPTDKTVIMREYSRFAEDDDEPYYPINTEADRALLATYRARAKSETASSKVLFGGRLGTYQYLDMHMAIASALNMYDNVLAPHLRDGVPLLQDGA
Mtb bLac sens: beta-lactam sensitization of Mtb H37Rv; M. tuberculosis H37Rv growth with meropenem, percent inhibition; inhibition, % at 25 µM; 330,000 compounds, 0.27% hits; AID 434955; call rule not given here;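 further: growth measured after seven days incubation then overnight dye step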
Mtb hypoxia rep: Mtb hypoxia fluorescent reporter inhibition; M. tuberculosis hypoxia-regulated fluorescent reporter, fluorescence; 300,000 compounds, 0.1% hits; fluorescence inhibition, % (concentration not given with the values); in the data active means fluorescence inhibition mostly above about 23%, no sharp cut-off; inactive means mostly below about 17%
Rv3671c inh: inhibitors of M. tuberculosis serine protease Rv3671c. AID 2606. P9WHR9. inhibition, % at 5.96 µM. 320,000 compounds, 0.048% hits;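 further: extracellular domain of Rv3671c used as enzyme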
Rv3671c cf: confirmation of M. tuberculosis Rv3671c protease inhibitors | inhibition, % at 5.96 µM | shares compounds with Rv3671c inh | 140 compounds, 40% hits
DNA intercal FP: counter-screen: DNA intercalators | acridine orange-DNA binding, fluorescence polarization | 35 compounds, 60% hits | AC50, µM | shares compounds with UGM FP inh;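 active means fitted AC50 no greater than ten times the top concentration tested, cut at about 17 µM in these data; inconclusive means flat fit with 30 to 70% signal change, or an unreliable fit; inactive means AC50 beyond ten times the top concentration tested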
Of the large screens only hits and unclear results are named; the others gave an inactive call (follow-up assays come after a bar, where shown). Unless noted, no stated cut-off is given here; in the data, active means inhibition above about 38%; inactive means the rest.

COc1ccc2ccccc2c1C(O)c1nccn1C (configuration not stated)	UGM FP inh 39.2 | DNA intercal FP inactive
CC(C)(C)C1CC=C2C(C#N)=C(N)C(C#N)(C#N)C(c3cccs3)C2C1 (configuration not stated)	none (no result: Mtb hypoxia rep)
CCOC(=O)C1CCCN(C(=O)C2c3ccccc3Oc3ccccc32)C1 (configuration not stated)	UGM FP inh 23, Rv3671c inh 60 | Rv3671c cf inactive
COc1cc2c(cc1OC)C1(NCC2)C(=O)Nc2ccccc21 (configuration not stated)	none
FC(F)(F)c1cccc(Sc2nc(-c3ccccc3)nnc2C(F)(F)F)c1	none (no result: Mtb hypoxia rep)
Cc1cc(O)ccc1C1(c2ccc(O)cc2C)OC(=O)c2ccccc21	none (no result: Mtb hypoxia rep)
CCN(CC)CCCNC(=O)c1cc(Sc2nnc(C)s2)nc2ccccc12	UGM FP inh 25
Cc1noc(C)c1NC(=O)N(C)CC1Oc2ccc(NS(=O)(=O)c3c(C)noc3C)cc2C(=O)N(C(C)CO)CC1C (configuration not stated)	none (no result: RecA splice inh, UGM FP inh, Mtb bLac sens, Rv3671c inh)
Cn1cc(C=C(C#N)C#N)c2ccccc21	UGM FP inh inconclusive
Cc1cc(C)cc(NS(=O)(=O)c2ccc3c(c2)C(C)(C)C(=O)N3C)c1	Mtb bLac sens inconclusive (no result: Mtb hypoxia rep) | DNA intercal FP inactive
COc1ccc(NC(=O)Cc2ccccc2)cn1	none
Cc1ccc(C)n1-c1ccc(C(=O)O)cc1	none (no result: Mtb hypoxia rep)
Cc1cccc(N2C(=O)c3cccc4c(N(C)CCO)ccc(c34)C2=O)c1	none | DNA intercal FP inactive
CC(=O)Oc1ccc(N(C(C)=O)S(=O)(=O)c2ccc(C)cc2C)c2ccccc12	none (no result: Rv3671c inh)
Cc1ccc(C(=O)NC(C#N)=C(Cl)Cl)cc1	RecA splice inh 33 (no result: UGM FP inh, Mtb bLac sens, Rv3671c inh)
O=c1cc2oc3cc(O)c(O)cc3c(-c3ccccc3O)c-2cc1O	none (no result: RecA splice inh, UGM FP inh, Mtb bLac sens, Rv3671c inh)
CC1CN(C(C)CO)C(=O)c2cc(NC(=O)Cn3cnnn3)ccc2OC1CN(C)Cc1ccc(Oc2ccccc2)cc1 (configuration not stated)	none (no result: RecA splice inh, UGM FP inh, Mtb bLac sens, Rv3671c inh)
CC1Cc2ccccc2N1C(=O)CSc1ncccn1 (configuration not stated)	none | DNA intercal FP inactive
O=c1ccc2c(-c3ccccc3)c3ccc(O)cc3oc-2c1	UGM FP inh 41.3 | DNA intercal FP 0.547
CC(C)C(N)c1cn(C(CO)C(=O)N2CCNCC2)nn1 (configuration not stated)	none (no result: RecA splice inh, UGM FP inh, Mtb bLac sens, Rv3671c inh)
O=C(CCCN1C(=O)c2cccc3cccc(c23)C1=O)N1CCN(c2ccccc2)CC1	none | DNA intercal FP inactive
Oc1[nH]c2ccc(Br)cc2c1N=NC(=S)Nc1ccc(F)cc1	none
CCCCCCCCCCCCCCCC[n+]1ccc(/C=N/O)cc1	Rv3671c inh 58.8 (no result: RecA splice inh, Mtb hypoxia rep) | Rv3671c cf 72.0 | DNA intercal FP inactive
COC(=O)CC1c2cc(C(F)(F)F)ccc2S(=O)(=O)N1C1CCCCC1 (configuration not stated)	none (no result: RecA splice inh, UGM FP inh, Mtb bLac sens, Rv3671c inh)
CC1CN(C(C)CO)C(=O)c2cccc(NS(=O)(=O)c3cccs3)c2OC1CN(C)Cc1ccncc1 (configuration not stated)	none (no result: RecA splice inh, UGM FP inh, Mtb bLac sens, Rv3671c inh)
CCOC(=O)N1CCN(c2cc(NCCC(=O)O)c3c4c(onc24)-c2ccccc2C3=O)CC1	none (no result: RecA splice inh) | DNA intercal FP inactive
COc1cc(C2C(C#N)=C(N)OC3=C2C(=O)CCC3)cc2c1OCO2 (configuration not stated)	none
Cc1[nH]nc2c1C(C(C)C)C(C#N)=C(N)O2 (configuration not stated)	none (no result: RecA splice inh)
COc1ccc2c3c(cccc13)C(=O)CC2	UGM FP inh 79.0 (no result: Rv3671c inh) | DNA intercal FP inactive
O=S(=O)(c1ccccc1)[C@@]1(c2ccc(Br)cc2)CC2ON=C(c3ccccc3)C2C1 (some centres not stated)	none (no result: RecA splice inh, UGM FP inh, Mtb bLac sens, Rv3671c inh)
CCOc1ccccc1OCCCC(=O)N1CCN(S(=O)(=O)c2ccc(Cl)cc2)CC1	none (no result: RecA splice inh, Mtb bLac sens)
CCc1nnc(NN=Cc2ccccc2F)n1N	none (no result: RecA splice inh, UGM FP inh, Mtb bLac sens, Rv3671c inh)
Cc1ccc(-c2ccccc2NC(=O)CS(=O)CC(=O)Nc2ccc(C)c(Cl)c2)o1 (configuration not stated)	Rv3671c inh 78 (no result: Mtb hypoxia rep) | Rv3671c cf inactive
O=C(N/N=C/c1cccnc1)c1cccc(NC(=O)c2cccc(Br)c2)c1	Rv3671c inh 60.9 (no result: Mtb hypoxia rep) | Rv3671c cf inactive
CNC(=O)C1CC1C(NC(=O)OCc1ccccc1)c1ccccc1 (configuration not stated)	none (no result: RecA splice inh, UGM FP inh, Mtb bLac sens, Rv3671c inh)
Cc1nn(-c2ccc(Br)cc2)c(=O)c2ccccc12	Rv3671c inh 71.2 | Rv3671c cf inactive
CCOc1cccc(C2C(C(=O)c3ccc(C)o3)=C(O)C(=O)N2c2nccs2)c1 (configuration not stated)	UGM FP inh 16 (no result: Mtb hypoxia rep)
COc1cccc2c1C(=O)c1c(O)c3c(c(O)c1C2=O)C[C@](O)(C(C)=O)C[C@H]3O[C@@H]1C[C@@H](N)[C@@H](O)[C@@H](C)O1	UGM FP inh 33.4, Rv3671c inh 44.5 (no result: Mtb hypoxia rep) | Rv3671c cf inactive
CN1C(=O)C2C(C1=O)C(c1ccc(F)cc1)N1C(=O)c3ccccc3NC(=O)C21 (configuration not stated)	none (no result: RecA splice inh, UGM FP inh, Mtb bLac sens, Rv3671c inh)

Screens as filed in PubChem.
